Screening data as filed in PubChem BioAssay.
Most compounds without a hit are left out; they make up all but 14% or so of the library.
HCMV antiviral: qHTS Assay for inhibitors of the human cytomegalovirus (HCMV). HFF cells, HCMV-luciferase reporter, 72 h; active compounds read low. activity change, negative = inhibition, % at 57.5 µM. 410,000 compounds, 4.5% hits. AID 1259415, 2018; in the data active means activity change below about -60%; inconclusive means no clear call, values can overlap the other calls; inactive means above about -39%
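Inhibition of viral replication was scored as loss of reporter luminescence in HFFs infected with HCMV-luciferase (MOI 1 PFU/cell) for 72 h; compounds tested at 2 doses, normalized to buffer and Salinomycin controls.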
Pf growth 48h: Primary qHTS for delayed death inhibitors of the malarial parasite plastid, 48 hour incubation; Potency, µM (doses to about 28.7 µM), inactives show at the highest dose activity change, negative = inhibition, hits mostly inhibitors; P. falciparum luciferase growth in erythrocytes, 48 h; 310,000 compounds, 5.9% hits; further: potency means the concentration at half of the fitted maximal effect
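In quantitative HTS format, infected erythrocytes bearing luciferase-reporter parasites were treated for a single generation at 37 C. Luminescence after adding detection reagent served as the growth measure.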
Pf growth 96h: Primary qHTS for delayed death inhibitors of the malarial parasite plastid, 96 hour incubation; Potency, µM (highest dose often 28.7 µM), inactives show at the highest dose activity change, negative = inhibition, actives largely listed as inhibitors; P. falciparum luciferase reporter growth, 96 h; AID 504834, 2011; 320,000 compounds, 6.9% hits; further: potency means the concentration at half of the fitted maximal effect
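Luminescence readout: decreased luciferase signal marks inhibited growth of reporter-expressing P. falciparum in infected red cells (2% hematocrit, 0.05% parasitemia final), exposed to compound two generations (96 h, 37 C, 5% CO2).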
FBPA Giardia inh: qHTS Assay for Inhibitors of Fructose-1,6-bisphosphate Aldolase from Giardia Lamblia; A8B2U2; purified Giardia FBPA; Potency, µM (top dose mostly 59.6 µM), without a hit: at the highest dose activity, negative = inhibition, most hits filed as inhibitors; 290,000 compounds, 0.71% hits; AID 2451, 2010; further: potency means the concentration at half of the fitted maximal effect; nearly all actives have a fitted effect of over 55% in size
Target sequence (A8B2U2 whole entry, looked up): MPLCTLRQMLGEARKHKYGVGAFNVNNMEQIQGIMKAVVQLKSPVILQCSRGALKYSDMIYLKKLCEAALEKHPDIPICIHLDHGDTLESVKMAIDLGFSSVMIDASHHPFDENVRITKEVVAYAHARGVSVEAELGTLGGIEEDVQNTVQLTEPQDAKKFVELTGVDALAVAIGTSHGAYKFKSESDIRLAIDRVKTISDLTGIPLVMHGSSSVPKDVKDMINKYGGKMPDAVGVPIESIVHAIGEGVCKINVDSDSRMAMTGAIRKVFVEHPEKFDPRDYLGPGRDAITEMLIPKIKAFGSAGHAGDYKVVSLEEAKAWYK
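Giardia FBPA (40 nM reagent) was preincubated 10 min at RT with compound (up to 57.5 uM final), then substrate plus GAPDH/TPI/NAD/arsenate coupling system with diaphorase/resazurin was added; resorufin fluorescence (525/598 nm) was read after 20 min.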
Sm TGR block: qHTS Assay for the Inhibitors of Schistosoma Mansoni Peroxiredoxins; Schistosoma mansoni thioredoxin glutathione reductase (TGR), Q962Y6; purified TGR, DTNB reduction, TNB absorbance 405 nm; Potency, µM (highest dose often 114 µM), for inactives: at the top dose activity change, negative = inhibition, most hits filed as inhibitors; 360,000 compounds, 3% hits; AID 485364, 2010; further: potency means the concentration at half of the fitted maximal effect; nearly all actives have a fitted effect of over 60% in size
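Kinetic colorimetric format: TGR-catalysed, NADPH-driven DTNB reduction monitored via TNB absorbance. Enzyme dispensed at 20 nM; compound exposure 15 min at room temperature before reaction start.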
Starred values were filed as active, the others as inactive; [ ] = another dose, or the depositor's remark. Unless noted, the call rests on the fitted dose curve; in most records, active means well fitted curve in the direction sought with a large enough effect; inconclusive means small, poorly fitted or top-dose-only effect, or another doubt; inactive means no such curve, though single readings can be large; an effect the other way counts as inactive or inconclusive. On the % scale 0 is the no-effect control and ±100 the full control effect.

COc1ccc(OC)c(C2SCCN2S(=O)(=O)c2cccc(C(F)(F)F)c2)c1 (stereo unspecified) was read as HCMV antiviral -61*, Pf growth 48h inconclusive, Pf growth 96h inconclusive, FBPA Giardia inh -1% and Sm TGR block 10%.
`Cc1ccc(NC(=O)/C=C/c2ccco2)nc1` gave HCMV antiviral -63*, Pf growth 48h 158%, Pf growth 96h -26%, FBPA Giardia inh -11% and Sm TGR block -17%.
O=C(Cc1ccc(NS(=O)(=O)c2ccc(F)cc2)cc1)NCc1cccnc1 was read as HCMV antiviral -31, Pf growth 48h 2%, Pf growth 96h -4%, FBPA Giardia inh -12% and Sm TGR block -19%.
Screening COc1ccc(Oc2coc3c(CN4CCOCC4)c(O)ccc3c2=O)cc1 returned HCMV antiviral 18, Pf growth 96h 2.9µM*, FBPA Giardia inh 1% and Sm TGR block 45µM*.
COc1ccc(C(=O)CSc2nnc(-c3cc4ccccc4cc3O)n2Cc2ccco2)cc1 was read as HCMV antiviral -25, Pf growth 48h 2.3µM*, Pf growth 96h -1%, FBPA Giardia inh 12% and Sm TGR block inconclusive.
Screening CCOc1ccc(OCc2ccc(C(=O)NN=Cc3ccc[nH]3)cc2)cc1 returned HCMV antiviral active.
For O=C(O)[C@H](Cc1c[nH]c2ccccc12)N1C(=O)C2=CCCC=C2C1=O the results were FBPA Giardia inh 4%.
Screening CCCCn1nnnc1C(c1cc2ccccc2o1)N1CCN(C(=O)OCC)CC1 (stereo unspecified) returned HCMV antiviral -28.
O=C(O)CCc1ccc(-c2cccs2)n1NC(=O)c1ccccc1Br was read as HCMV antiviral -18, Pf growth 48h 19%, Pf growth 96h 40%, FBPA Giardia inh 10% and Sm TGR block inconclusive.
Cc1cccc(C)c1NC(=O)Cn1nc(-c2ccc(Cl)s2)ccc1=O was read as HCMV antiviral -38, Pf growth 48h 14%, Pf growth 96h -9% and Sm TGR block -10%.
`Cc1ccc(N2C(=O)C3C4C=CC(CNC(=S)N5CCN(c6ccccc6)CC5)(O4)C3C2=O)cc1` (stereo unspecified) gave HCMV antiviral -32, Pf growth 48h 1%, Pf growth 96h inconclusive, FBPA Giardia inh -4% and Sm TGR block 2.5µM*.
CC(C)CN(CC(C)C)C(=O)Nc1ccccc1F was read as HCMV antiviral inconclusive, Pf growth 48h 1%[5.75 µM], Pf growth 96h -2%, FBPA Giardia inh 2% and Sm TGR block 18%.
`COc1ccccc1-c1noc2nc(N(C)Cc3ccc(F)cc3)ccc12` gave HCMV antiviral -9.
Fc1cccc(-c2nc(-c3ccncc3)no2)c1 was read as HCMV antiviral 31 and Sm TGR block 10%.
`Cc1ccc(NC(=O)CSCC(=O)N2CCN(C(=O)c3ccco3)CC2)cc1` gave HCMV antiviral 115, Pf growth 48h 13%, Pf growth 96h inconclusive and Sm TGR block -9%.
For O=C(O)C1CC=CCC1C(=O)N1CCN(c2nc(-c3ccccc3Cl)c3cc(Br)ccc3n2)CC1 (stereo unspecified) the results were HCMV antiviral -13, Pf growth 48h 12µM*, Pf growth 96h inconclusive, FBPA Giardia inh 9% and Sm TGR block 13%.
`CCOC(=O)c1ccc(N2C(=O)c3n[nH]c(C)c3C2c2ccc(OC)c(OC)c2)cc1` (stereo unspecified) gave HCMV antiviral 18, Pf growth 48h inconclusive, Pf growth 96h 9.3µM*, FBPA Giardia inh 26% and Sm TGR block inconclusive.
Screening COc1ccc(CCNC(=O)c2ccc3c(c2)NC(=O)CS3)cc1OC returned HCMV antiviral 0, Pf growth 48h 8%, Pf growth 96h inconclusive, FBPA Giardia inh 10% and Sm TGR block 1%.
`Cc1cc(Br)c(OCc2ccc(C(=O)N/N=C3\CC4CC=CC34)cc2)c(Br)c1` (stereo unspecified) gave HCMV antiviral -23, Pf growth 48h 10µM*, Pf growth 96h inconclusive, FBPA Giardia inh 0% and Sm TGR block -10%.
Screening CCOC(=O)NNc1ccc2nonc2c1[N+](=O)[O-] returned Pf growth 48h inconclusive, Pf growth 96h inconclusive, FBPA Giardia inh 7.1µM* and Sm TGR block 16µM*.
For COc1cc(-c2n[nH]c(=S)n2/N=C/c2cccn2C)cc(OC)c1OC the results were HCMV antiviral 27, Pf growth 48h -26%, Pf growth 96h inconclusive, FBPA Giardia inh -15% and Sm TGR block -3%.
For COc1ccc(/C=N/NC(=O)CNC(=O)/C=C/c2ccco2)cc1OC the results were HCMV antiviral 0, Pf growth 48h -2%, Pf growth 96h 375%, FBPA Giardia inh 11% and Sm TGR block 25µM*.
For CCOc1cc(-c2ccc(OC(=O)c3ccccc3)c(OC)c2)cc(=O)c2c(C)oc(C)c12 the results were HCMV antiviral 250 and Sm TGR block -23%.
Cc1c(C(=O)N(Cc2ccccc2)C2CCS(=O)(=O)C2)oc2ccccc12 (stereo unspecified) was read as HCMV antiviral -31, Pf growth 48h 14%, Pf growth 96h 0%, FBPA Giardia inh 0% and Sm TGR block 1%.
Screening O=c1[nH]c(C2CCN(S(=O)(=O)c3ccccc3)CC2)nc2c1nnn2Cc1c(F)cccc1Cl returned HCMV antiviral -15, Pf growth 48h inconclusive, Pf growth 96h 5.2µM* and Sm TGR block 2%.
Screening CCOc1cccc(=O)c2c(C)n(C)c(C)c12 returned HCMV antiviral -37, Pf growth 48h inconclusive, Pf growth 96h inconclusive, FBPA Giardia inh inconclusive and Sm TGR block inconclusive.
Screening CCN(CC)c1ccc(CNCCc2ccccc2F)cc1 returned HCMV antiviral -8, Pf growth 48h -11%, Pf growth 96h 9.3µM*, FBPA Giardia inh -9% and Sm TGR block 8%.
COc1ccc(C(C(=O)NC2CCCCC2)N(C(=O)Cc2c[nH]c3ccccc23)c2ccc(NC(C)=O)cc2)cc1OC (stereo unspecified) was read as HCMV antiviral 58, Pf growth 48h 10µM*, Pf growth 96h 9.3µM*, FBPA Giardia inh 1% and Sm TGR block -12%.
